Screening results: PubChem, National Center for Advancing Translational Sciences (NCATS)
Sampled rows, rich in hits. Any-hit rate of the full collection: about 3.1%.
TDP1 inh: blocks human tyrosyl-DNA phosphodiesterase 1 | actives 0.28% (n = 350,000) | recombinant TDP1, AlphaScreen DNA substrate cleavage | Potency, µM (highest dose often 130 µM), without a hit: at the top dose activity change, negative = inhibition, usual class: inhibitors; further: on the % scale 0 is the no-effect control and ±100 the full control effect; nearly all actives have a fitted effect of over 40% in size
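Recombinant E. coli-expressed Tdp1 (1 nM) preincubated with compound 15 min at RT, then 5'-biotin/3'-phosphotyrosine-FITC DNA substrate (15 nM) added for 5 min. AlphaScreen beads (10 ug/ml) added, 10 min RT; tyrosine-FITC cleavage read as signal loss.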
VDR inhibitor: blocks the human vitamin D receptor | AID 504847 | VDR-SRC2-3 peptide fluorescence polarization, 2 h | actives 0.93% (n = 400,000) | Potency, µM, inactives show max response, negative = inhibition, hits mostly inhibitors | P11473; further: on the % scale 0 is the no-effect control and ±100 the full control effect
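Reagent solutions, kept cold and dark, are dispensed first; compounds are then pinned in at 23 nl, plates briefly spun, and incubated 2 h at ambient temperature. Inhibition of VDR–SRC2-3 peptide binding is read by fluorescence polarization.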
Tb PFK inh: blocks T. brucei phosphofructokinase. T. brucei PFK, ADP-Glo luminescence. Potency, µM (highest dose often 57.5 µM), for the others: top-dose activity, negative = inhibition, actives largely listed as inhibitors. actives 0.17% (n = 330,000). AID 485367;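 further: 0% = uninhibited 1x PFK enzyme wells and -100% = no-enzyme wells; nearly all actives have a fitted effect of over 60% in size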
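Luminescent ADP detection (ADP-Glo, two-step: ATP depletion then ADP-to-ATP conversion for luciferase) reported PFK activity after 45 min room-temperature reaction of 1.25 nM enzyme with 0.5 mM F6P and 0.1 mM ATP at pH 8.0.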
PLK1 PBD inh: blocks phosphopeptide binding to human PLK1 polo-box domain; P53350; Plk1 PBD binding of FITC phosphopeptide, fluorescence polarization; Potency, µM, for the others: max response, negative = inhibition, actives largely listed as inhibitors; actives 2.8% (n = 360,000); AID 720504; further: series mostly up to about 57 µM; on the % scale 0 is the no-effect control and ±100 the full control effect; nearly all actives have a fitted effect of over 65% in size
Pin1 inhibitor: human Pin1 inhibition; Q13526; Pin1 FP peptide displacement, HiFluor488, 10 min; Potency, µM (doses to about 115 µM), inactives show at the top dose activity, negative = inhibition, hits mostly inhibitors; actives 0.009% (n = 390,000); active means well fitted inhibition curve with a large enough effect in the polarisation, with a control signal flat, not every such curve was filed as active; inconclusive means small, poorly fitted or top-dose-only effect, or effect the other way, or a change in a side signal; inactive means no such curve, though single readings can be large or run the other way; the % refers to the polarisation; further: on the % scale 0 is the no-effect control and ±100 the full control effect
ASM inhibitor: inhibitors of human secretory acid sphingomyelinase. P17405. placental ASM, HMU-PC fluorogenic substrate, 60 min. Potency, µM (titrated, usually from 57.5 µM), for the others: at the highest dose activity change, negative = inhibition, actives largely listed as inhibitors. actives 0.006% (n = 340,000). AID 504937
Target sequence (P17405 47-631 limits assumed): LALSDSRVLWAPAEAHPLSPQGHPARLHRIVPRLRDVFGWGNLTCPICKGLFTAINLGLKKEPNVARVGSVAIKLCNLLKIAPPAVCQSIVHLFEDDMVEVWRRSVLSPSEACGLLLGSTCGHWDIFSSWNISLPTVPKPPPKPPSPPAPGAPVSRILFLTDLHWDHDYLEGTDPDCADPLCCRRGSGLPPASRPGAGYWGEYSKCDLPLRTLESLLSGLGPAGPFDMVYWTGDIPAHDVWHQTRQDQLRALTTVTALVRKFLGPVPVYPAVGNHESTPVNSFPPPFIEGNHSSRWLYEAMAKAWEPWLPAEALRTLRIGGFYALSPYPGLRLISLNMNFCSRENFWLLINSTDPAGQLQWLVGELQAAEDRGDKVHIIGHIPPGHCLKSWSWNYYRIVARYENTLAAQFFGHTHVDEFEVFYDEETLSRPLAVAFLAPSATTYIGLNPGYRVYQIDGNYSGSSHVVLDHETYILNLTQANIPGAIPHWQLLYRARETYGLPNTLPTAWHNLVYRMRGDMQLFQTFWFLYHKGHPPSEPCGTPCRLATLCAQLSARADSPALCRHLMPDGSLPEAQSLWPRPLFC
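HMU-PC0 cleavage (9 uM final) by human placental ASM, 60 min at 37 °C following 10 min compound exposure at RT; stopped at pH 10, fluorescence Ex 386/Em 447 nm.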
An asterisk follows results filed as active; i = inactive; ? = inconclusive; nt = not tested or not shown; ! = a repeat was not active; [ ] = remark or other dose. Unless noted, the call rests on the fitted dose curve; in most records, active means well fitted curve in the direction sought with a large enough effect; inconclusive means small, poorly fitted or top-dose-only effect, or another doubt; inactive means no such curve, though single readings can be large; an effect the other way counts as inactive or inconclusive. Potency means the concentration at half of the fitted maximal effect.

SMILES	TDP1 inh	VDR inhibitor	Tb PFK inh	PLK1 PBD inh	Pin1 inhibitor	ASM inhibitor
COc1ccc(NC(=O)CSc2nc3nc(C)c(Cc4ccccc4Cl)c(C)n3n2)cc1OC	8%	11%	nt	nt	15%	nt
CC(C)C(C)NC(=O)CSc1ccc(S(=O)(=O)N2CCOCC2)cn1 (stereo unspecified)	0%	6%	1%	-11%	-7%	-1%
c1cncc(-c2cc(NCc3cccs3)ncn2)c1	nt	-5%	nt	nt	nt	nt
O=C(/C=C/c1ccc(Cl)cc1)NC(=S)Nc1ccc(C(=O)O)cc1	nt	-19%	2%	30µM*	-10%	1%
Cc1nn(C)c(C)c1CCC(=O)N1CCCC(C(=O)c2cccc(OC(C)C)c2)C1 (stereo unspecified)	3%	-24%	-6%	27µM*	-9%	-3%
O=c1c2ccccc2nc2sc(Nc3cccc(Br)c3)nn12	nt	nt	nt	nt	0%	nt
CC1=NN(c2ccc(Cl)cc2)C(=O)C1C(c1ccccc1O)c1c(C)[nH]n(-c2ccc(Cl)cc2)c1=O (stereo unspecified)	6%	-69%	-14%	24µM*	6%	-26%
Cc1cc(=O)[nH]c(N/N=C/C2=C(N3CCOCC3)C(=C\c3ccc(Cl)cc3)/CC2)n1	5%	89µM*	-2%	?	13%	?
Cc1ccc(S(=O)(=O)N2CCN(c3nc(-c4cccs4)cc4ccccc34)CC2)cc1	nt	16%	nt	nt	-1%	nt
O=C(O)C(Oc1ccc2cc(-c3ccc(Cl)cc3)c(=O)oc2c1)c1ccccc1 (stereo unspecified)	nt	-17%	-2%	42µM*	-8%	i
c1ccc2c(c1)CCNC2c1ccncc1 (stereo unspecified)	4%	-4%	-1%	-10%	-8%	5%
CCOC(=O)N1CCN(C(=O)CN2C(=O)/C(=C\c3cccc(OC)c3)SC2=S)CC1	5%	-1%	nt	nt	-3%	nt
O=C1NC2CCCCC2C(=O)N1OS(=O)(=O)c1ccccc1 (stereo unspecified)	nt	16µM*	nt	0.75µM*	?	1%
COCC(C)NC(=O)CCS(=O)(=O)c1nc(-c2ccc(OC)cc2)cc(C(F)(F)F)n1 (stereo unspecified)	8%	79µM*	-9%	?	5%	4%
COc1ccc(CNC(=O)CSc2ncc3c(n2)-c2ccc(Cl)cc2N(Cc2ccc(F)cc2)S3(=O)=O)cc1OC	3%	13%	nt	nt	23%	nt
COc1ccccc1NS(=O)(=O)c1cc(NC(=O)Nc2ccc(Cl)cc2Cl)ccc1N1CCCCC1	3%	-16%	-8%	?	6%	-3%
COC(=O)[C@@]1(Cc2ccccc2)[C@@H]2[C@@H](CC(=O)[C@H]2CC(=O)C(=O)N(C)C)CN1C(=O)c1ccccc1	10%	nt	nt	nt	nt	nt
COc1cccc2c1CCCC2CCCN1CCN(C2CCCCC2)CC1 (stereo unspecified)	18%	6%	nt	nt	nt	nt
O=C(CCl)Nc1sccc1C(=O)c1ccccc1	nt	4%	nt	-20%	-1%	12%
Cn1cnnc1SCC(=O)N1c2ccccc2-c2c(ssc2=S)C1(C)C	5%	nt	-2%	nt	nt	nt
O=C(Nc1ccc(F)cc1)N1CCOCC1	1%	14%	-2%	-12%	?	0%
CC(=O)Nc1ccc(SCC(=O)Nc2ccc3c(c2)OCCO3)cc1	1%	?	-17%	12µM*	0%	5%
O=C1NN(c2ccccc2)C(=O)/C1=C/c1cccs1	2%	nt	11%	nt	nt	nt
CCOC(=O)c1ccc(N2CCN(c3ccccc3F)CC2)c(NC(=O)Nc2ccc(Cl)c(Cl)c2)c1	8%	6%	nt	nt	-2%	nt
CSC1=NSC2=NC(=O)/C(=C/c3coc4ccccc4c3=O)C(=N)N12	5%	50µM*	5%	21µM*	?	8%
SMILES	TDP1 inh	VDR inhibitor	Tb PFK inh	PLK1 PBD inh	Pin1 inhibitor	ASM inhibitor
COC(=O)c1ccc(C(=O)Nc2ccc(C(C)C)cc2N)cc1	-8%	-7%	1%	30µM*	0%	-2%
O=S(=O)(c1ccc2ccccc2c1)N1CCOCC1	0%	-24%	1%	-5%	-5%	3%
COc1ccc2nc3c(cc2c1)Cn1c-3nc2ccccc2c1=O	2%	?	nt	nt	5%	nt
Cc1cccc2sc(NNC(=O)c3cc(=O)c4ccccc4o3)nc12	nt	?	-14%	?	23%	-6%
CC(C)CC(=O)O/N=C1\C(=O)N(c2ccccc2)c2ccccc21	2%	-19%	1%	30µM*	-5%	0%
CCCC(=O)Nc1sc(Cc2ccccc2)c(C)c1C(N)=O	1%	?	-18%	5.3µM*	1%	-1%
NC(=O)c1ccc(NC(=O)COC(=O)CCC(=O)c2ccc(Cl)cc2)cc1	-3%	-12%	2%	24µM*	7%	-1%
Cn1cnc([N+](=O)[O-])c1NC(C)(C)C	1%	-8%	-8%	-7%	1%	4%
CCc1nnc(NC(=O)CSc2nnc(-c3ccccc3O)n2-c2ccc(C)cc2)s1	-4%	-7%	-7%	-8%	5%	0%
O=C(Nc1nc(-c2ccccn2)cs1)Nc1ccc(F)cc1F	9%	?	-15%	4.7µM*	1%	5%
COc1ccc(N2CC(C(=O)Nc3nnc(C4CCCCC4)s3)CC2=O)cc1 (stereo unspecified)	nt	?	1%	30µM*	-3%	-6%
COc1ccc(S(=O)(=O)Nc2c(O)ccc3ccccc23)cc1OC	nt	?	nt	30µM*	18%	2%
COC(=O)C(Cc1ccccc1)NC(=O)CNS(=O)(=O)c1ccc(Br)cc1 (stereo unspecified)	9%	-7%	-1%	-8%	-1%	12%
O=C(Nc1ccc(NC(=O)C2CC2)cn1)c1ccccc1	2%	10%	-8%	1%	-8%	-1%
Cc1ccc(C2c3cccn3CCN2S(=O)(=O)c2ccc([N+](=O)[O-])cc2)cc1 (stereo unspecified)	13%	-3%	nt	nt	0%	nt
CC(=O)c1cc(C#N)c(NCc2cc(-c3ccccc3)no2)nc1C	2%	0%	-1%	0%	1%	-6%
O=c1c2cc(Br)cc(Br)c2oc2nc3n(c(=O)c12)CCCS3	-4%	nt	-3%	nt	nt	nt
CCOC(=O)c1nnc2c(Br)c(-c3ccccc3)nn2c1C	8%	?	-2%	30µM*	5%	-8%
CC(C)Sc1nsc2nc(=O)c(/C=C3\C=Nc4ccccc43)c(N)n12	5%	5%	-1%	27µM*	?	?
C=CC1=C(C(=O)O)N2C(=O)[C@@H](NC(=O)/C(=N\OCC(=O)O)c3csc(N)n3)[C@@H]2SC1	14µM*	?	nt	nt	nt	nt
COc1cc(OC)cc(C(=O)NCC(=O)OCC(=O)N2CCc3ccccc32)c1	2%	?	3%	27µM*	0%	4%
N#Cc1ccccc1S(=O)(=O)N1CCN(S(=O)(=O)c2ccc3c(c2)OCCO3)CC1	nt	nt	nt	nt	7%	nt
